From publication PMC5540273 (PLoS ONE, 2017)
Like-named read-outs stand apart in the source and are kept apart here.

Legend:
AAK1 = conditions: n = 1
ABL1-nonphosphorylated = conditions: concentration: 1 μM, replicates: in singlicate; n = 1
ABL1-phosphorylated = conditions: concentration: 1 μM, replicates: in singlicate; n = 1
ABL2 = conditions: concentration: 1 μM, replicates: in singlicate; n = 1
ACVR1B = conditions: concentration: 1 μM, replicates: in singlicate; n = 1
ACVR1 = conditions: concentration: 1 μM, replicates: in singlicate; n = 1
ACVR2A = conditions: concentration: 1 μM, replicates: in singlicate; n = 1
ACVR2B = conditions: concentration: 1 μM, replicates: in singlicate; n = 1
ACVRL1 = conditions: concentration: 1 μM, replicates: in singlicate; n = 1
ADCK3 = test system: T1, ADCK3; conditions: concentration: 1 μM, replicates: in singlicate; n = 1
T1 construct: gene CABC1

[1] = concentration: 1 μM, replicates: in singlicate
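Note: KINOMEscan kinase panel screen.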

| Compound | %Inh (AAK1; [1]) | %Inh (ABL1-nonphosphorylated) | %Inh (ABL1-phosphorylated) | %Inh (ABL2) | %Inh (ACVR1B) | %Inh (ACVR1) | %Inh (ACVR2A) | %Inh (ACVR2B) | %Inh (ACVRL1) | %Inh (ADCK3) | %Inh (AAK1; 1 µM) |
| --- | --- | --- | --- | --- | --- | --- | --- | --- | --- | --- | --- |
| Cl.N#CCc1ccc(Nc2nccc(Nc3ccc(Oc4ccccc4)cc3)n2)cc1 [GW639905] | 7% | 0% | 9% | 13% | 0% | 26% | 100% | 0% | 0% | 6% |  |
| Nc1cccc(-c2ccc3c(N)n[nH]c3c2)c1 [GSK2193613] | 55% | 34% | 37% | 21% | 0% | 11% | 0% | 19% | 0% | 3% |  |
| Cc1ccccc1CC(=O)N1CCc2cc(-c3cn(C)c4ncnc(N)c34)ccc21 [GSK2603346] | 3% | 50% | 25% | 29% | 0% | 0% | 0% | 65% | 11% | 3% |  |
| CCOc1nccc(-c2c(-c3ccc(F)cc3)ncn2C2CCNCC2)n1 [SB-249175] | 11% | 35% | 2% | 0% | 100% | 11% | 9% | 0% | 1% | 13% |  |
| Nc1ncc(-c2ccc3nccc(-c4ccncc4)c3c2)cc1S(=O)(=O)N1CCCCC1 [GSK1693850] | 0% | 0% | 0% | 9% | 0% | 53% | 2% | 9% | 37% | 65% |  |
| Cc1ccc(O)cc1Nc1ccnc2ccc(C(C)(C)C)cc12 [GW856805] | 10% | 98.1% | 99.6% | 90.2% | 24% | 24% | 8% | 62% | 1% | 0% |  |
| COc1ccc(C2=C(Nc3cccc(O)c3)C(=O)NC2=O)cc1 [SB-390766] | 20% | 0% | 0% | 13% | 0% | 0% | 0% | 0% | 0% | 0% |  |
| COc1cccc(C2=C(Nc3cccc(O)c3)C(=O)NC2=O)c1 [SB-390771] | 38% | 0% | 4% | 10% | 0% | 18% | 0% | 6% | 0% | 5% |  |
| CCNC(=O)/C=C/c1n[nH]c2cc(Sc3ccccc3C(=O)NC)ccc12 | 29% | 98.5% | 89% | 24% | 24% | 12% | 20% | 15% | 0% | 4% |  |
| Cc1cc(-c2c(-c3ccc(F)cc3)ncn2CCCN2CCOCC2)nc(N)n1 [SB-222517] | 14% | 37% | 18% | 0% | 21% | 0% | 0% | 0% | 0% | 1% |  |
| Cl.Cl.NCC(NC(=O)c1cc(-c2cccnc2)c(-c2ccnc3[nH]ccc23)s1)c1ccccc1 (centres unmarked) [GSK1323434] | 59% | 54% | 37% | 30% | 0% | 19% | 0% | 0% | 0% | 97.5% |  |
| CN(C)CCOc1ccc(-c2cc(-c3ccc(Cl)c(O)c3)c(-c3ccncc3)[nH]2)cc1.Cl.Cl [SB-684387] | 0% | 50% | 59% | 34% | 90.5% | 31% | 0% | 51% | 0% | 33% |  |
| COC(=O)Nc1nc2cc(Oc3ccc(NC(=O)Nc4cccc(SC)c4)cc3)ccc2[nH]1.Cl [GW697999] | 0% | 91.4% | 90.1% | 76% | 0% | 0% | 0% | 0% | 0% | 0% |  |
| O=C(O)C(F)(F)F.O=c1[nH]ccc2nc(N[C@@H]3CCNC3)nc(Nc3cc(Cl)cc(Cl)c3)c12 [GSK2188764] |  | 9% | 11% | 0% | 0% | 0% | 0% | 0% | 0% | 25% | 89% |
| Cc1ccc(-c2ccc3occ(-c4ccc(S(C)=O)cc4)c3c2)nn1 (centres unmarked) | 15% | 35% | 29% | 0% | 7% | 0% | 0% | 0% | 20% | 0% |  |
| Cc1ccc(Nc2ccnc(Nc3ccc(C)c(F)c3)n2)cc1O.Cl [GW582868] | 0% | 3% | 47% | 70% | 0% | 88% | 53% | 92.9% | 62% | 14% |  |

| Compound | %Inh (AAK1; [1]) | %Inh (ABL1-nonphosphorylated) | %Inh (ABL1-phosphorylated) | %Inh (ABL2) | %Inh (ACVR1B) | %Inh (ACVR1) | %Inh (ACVR2A) | %Inh (ACVR2B) | %Inh (ACVRL1) | %Inh (ADCK3) | %Inh (AAK1; 1 µM) |
| --- | --- | --- | --- | --- | --- | --- | --- | --- | --- | --- | --- |
| COc1cccc(CC(=O)N2CCc3cc(-c4cn(C)c5ncnc(N)c45)ccc32)c1 [GSK2608899] | 18% | 57% | 4% | 30% | 14% | 0% | 0% | 61% | 19% | 2% |  |
| Cc1ccc(C)c(NC(=O)Nc2ccc(C)c(-c3ccc(C(=O)Nc4ccncc4)cc3)c2)c1 [GSK1398473] | 11% | 0% | 0% | 14% | 0% | 18% | 0% | 3% | 0% | 14% |  |
| COc1ccc(NC(=O)c2ccoc2)cc1-c1ccc(C(=O)NCC2CC2)cc1 [GW810437] | 0% | 24% | 1% | 5% | 4% | 0% | 0% | 17% | 10% | 0% |  |
| COC(=O)Nc1nc2ccc(Oc3ccc(NC(=O)Nc4cc(C(F)(F)F)ccc4F)cc3)cc2[nH]1.Cl [GW654607] | 17% | 99.4% | 57% | 94% | 0% | 0% | 0% | 0% | 0% | 1% |  |
| CN1CCN(Cc2ccc(NC(=O)Nc3ccc(N(C)c4ccnc(Nc5ccc(CS(C)(=O)=O)cc5)n4)cc3)cc2)CC1.Cl [GW827654] | 62% | 100% | 94.2% | 81% | 0% | 58% | 0% | 38% | 57% | 0% |  |
| CN(c1ccc(NC(=O)N2CCN(CCCN3CCOCC3)CC2)cc1)c1ccnc(Nc2ccc(CS(C)(=O)=O)cc2)n1.Cl [GW830899] | 55% | 72% | 60% | 8% | 0% | 0% | 23% | 45% | 0% | 3% |  |
| O=C(Nc1n[nH]c2nc(-c3ccccc3)ccc12)C1CC1 [SB-708999] | 100% | 62% | 41% | 16% | 22% | 6% | 9% | 37% | 0% | 2% |  |
| Cc1cc(-c2ccnc(Nc3cccc(C#N)c3)n2)cc(C)c1O [GSK1440913] | 79% | 25% | 1% | 37% | 0% | 96.5% | 8% | 88% | 17% | 35% |  |
| O=C1NC(=O)C(c2ccccc2Cl)=C1Nc1cccc(Cl)c1 [SB-342409] | 7% | 0% | 9% | 16% | 0% | 12% | 0% | 0% | 70% | 20% |  |
| Cl.O=C(Nc1ccc(Oc2ccc3[nH]c(NC(=O)c4ccco4)nc3c2)cc1)Nc1cc(C(F)(F)F)ccc1F [GW683134] | 5% | 96.1% | 76% | 97.9% | 0% | 0% | 4% | 0% | 0% | 0% |  |
| CSc1ccc(NC2=C(c3ccc(Cl)cc3)C(=O)NC2=O)cc1 [SB-317658] | 0% | 0% | 0% | 0% | 13% | 0% | 15% | 0% | 23% | 1% |  |
| Nc1ncnc2scc(-c3ccc(NC(=O)Cc4cc(F)ccc4F)cc3)c12.O=C(O)C(F)(F)F [SB-731254-M] | 10% | 80% | 50% | 9% | 14% | 0% | 24% | 1% | 0% | 16% |  |
| CN(c1ccc(F)c(NC(=O)c2cccc(OC(C)(C)C#N)c2Cl)c1)c1ccc2nc(NC(=O)C3CC3)sc2n1 | 2% | 99% | 92.6% | 89% | 0% | 0% | 0% | 0% | 0% | 0% |  |
| Cc1ccc(O)cc1Nc1ccnc2cc(-c3ccc(CN4CCCCC4)o3)ccc12 [GW557777] | 10% | 100% | 99.9% | 100% | 79% | 99.4% | 18% | 94.7% | 90.3% | 4% |  |
| CC(C)c1nc(-c2cccc(NS(=O)(=O)c3c(F)cccc3F)c2)c(-c2ccnc(Nc3ccc(N4CCOCC4)nc3)n2)s1.Cl [GSK1723980] | 7% | 99.7% | 95.6% | 99.4% | 89% | 95.9% | 0% | 81% | 83% | 100% |  |
| Cc1ccc(NC(=O)c2ccc(Cl)c(Cl)c2)cc1-c1ccc(C(=O)Nc2ccncc2)cc1 [GSK1398460] | 8% | 26% | 4% | 41% | 0% | 6% | 0% | 2% | 0% | 9% |  |
